Among the data in PubChem BioAssay AID651871 (Sanford-Burnham Center for Chemical Genomics, 2012) are activity (protection/inhibition) values, retold here.

Values joined by “and” are separate entries in the source; they are usually repeats but may differ in a detail not shown here. Equal values may be shown once.

The assay has as its system HL-1. In words: protection of cardiomyocytes from stress damage, SAR follow-up, cell-based, panel, H9c2 and HL-1, ATP luminescence, set 2 (AID 651871).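 Also: cells exposed to stressor for 2 h before ATP readout; reference of the scale not given here.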 The settings on record: H9c2/HL-1 cardiomyocytes, 2-deoxyglucose stress, with 2-deoxyglucose, run 5, at 79 µM (top of the series).
With `COc1ccc2c(c1OC)C(=O)N1c3ccccc3C(=O)N(Cc3cccc(Cl)c3Cl)C21` (stereo not drawn), the activity (protection/inhibition) is 43.8% and -9.92%. Take `CCOC(=O)c1cccc(NC(=O)CNC(=O)c2cc(-c3cc(OC)c(OC)c(OC)c3)nc3ccccc23)c1`: the activity (protection/inhibition) was found to be 51.1%. As for `COc1ccc2nc(-c3cc(OC)c(OC)c(OC)c3)cc(C(=O)NCC(=O)Nc3ccc(C(C)=O)cc3)c2c1`, the activity (protection/inhibition) amounted to 55.8%.
